From PubChem BioAssay (NCI)
This is part of a sample that, as a whole, favours compounds with a hit. Of some 83,000 tested, about 20% had one in any assay.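 Method: cells in 96-well plates; compound added at one concentration; 48 h incubation; percent growth measured; values under 10 scored active.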 Unmarked numbers belong to inactive results. The source made the active and inactive calls.

Tested on: HL-60(TB) leukemia
Test: NCI-60 one-dose screen, 48 h (100 = growth as untreated, 0 = no growth, -100 = all killed)
Conditions: 10 µM unless noted

O=C(COc1cccc(/C=C2\Cc3ccccc3C2=O)c1)c1ccc(Cl)cc1
growth: 94.2%

CCOC(=O)C1C(=O)C=C(c2cnccn2)CC1c1ccc(OC)c(OC)c1 (stereo not drawn)
growth: 63.9%

O=C(/C=C/c1ccc(O)c(O)c1)N1CCN(c2ccc(Cl)cc2)CC1
growth: 12.9%

COc1cc(/C=C2\CCCC3=C2N=C2SC=NN2C3c2cc(OC)c(OC)c(OC)c2)cc(OC)c1OC (stereo not drawn)
growth: -1.19% (active)

COc1ccc(-c2nc(N/N=C/c3ccco3)nc(N3CCOCC3)c2C#N)cc1
growth: 94.8%

COc1ccc(C2CC(=O)c3c(nc4ccc(Cl)cc4c3N)C2)cc1 (stereo not drawn)
growth: 99.1%

CCCCc1ccc(C(N)=O)nc1
growth: 88.2%

Cc1ccc(C2CC(c3ccc(Nc4nc(NCCO)nc(Nc5ccc(Cl)cc5)n4)cc3)=NN2c2cc(Cl)cc(Cl)c2)cc1 (stereo not drawn)
growth: 100%

CS(=O)(=O)Nc1cccc(-c2ccc3ncnc(Nc4cncc(Cl)c4)c3c2)c1
growth: 35.5%

C=C(C)[C@@H]1CC[C@]2(C(=O)O)CC[C@]3(C)[C@H](CC[C@@H]4[C@@]5(C)C[C@@H](CC#Cc6ccc(C(C)=O)s6)[C@H](O)C(C)(C)[C@@H]5CC[C@]43C)[C@@H]12
growth: 54%

Cc1ncc(C(=O)Nc2ccc(CN3CCN(C)CC3)c(C(F)(F)F)c2)cc1C#Cc1c(N)ncc2ccc(F)cc12
growth: 9.43% (active)

Cc1ccc2cnc(N)c(C#Cc3cncc(C(=O)Nc4ccc(CN5CCN(C)CC5)c(C(F)(F)F)c4)c3)c2c1
growth: -59.7% (active)

COc1ccc(S(=O)(=O)NCCCNc2nccc(-n3ccc4cccnc43)n2)cc1
growth: 104%

CCn1cc(C(=O)O)c(=O)c2cc(F)c(N3CCN(CC(=O)Nc4ccc(S(=O)(=O)Nc5nccc(C)n5)cc4)C(C)C3)c(F)c21 (stereo not drawn)
growth: 115%

COc1ccc(OC)c(CCn2cncc2-c2c[nH]c3cc(Br)ccc23)c1
growth: -9.46% (active)

COc1ccc(-n2[nH]c3c(cnc4ccccc43)c2=O)cc1
growth: 97.3%

COc1ccc(C2CC(c3ccc(Cl)cc3)=NN2/C=C2\SC(=S)N(NC(=O)Cc3ccccc3Nc3c(Cl)cccc3Cl)C2=O)cc1 (stereo not drawn)
growth: 64.7%

COc1cc2nc(Sc3sc(N)nc3C)n(-c3ccc(Oc4ccccc4)cc3)c(=O)c2cc1OC
growth: 78.9%

O=C1c2ccccc2CCc2ccccc21
growth: 90%

C#CCn1cc(C=C2C(=O)N(C)C(=O)N(C)C2=O)c2cc(Cl)ccc21
growth: 105%

S=C(c1ccc2c(c1)OCO2)N1CCN(c2cccc(Cl)c2)CC1
growth: 11.9%

Cc1nc(-n2[nH]c(=O)ccc2=O)sc1N=Nc1ccccc1
growth: 98%

Cc1cc(N/N=C/c2ccccn2)nc2ccccc12
growth: -12.8% (active)

Cc1ccccc1-c1cc(-c2ccc(Br)s2)[nH]c(=O)c1C#N
growth: 82%

O=C(Nc1ccc(Oc2cccc(Cl)c2)c(Cl)c1)c1cccnc1
growth: 6.06% (active)

CCN=C1C=CC(=C(c2ccc(N(C)C)cc2)c2ccc(N(C)C)cc2)c2ccccc21
growth: -9.26% (active)

O=C1/C(=C/N2N=C(c3ccc(Cl)cc3)CC2c2ccccc2O)SC(=S)N1c1cccc(C(F)(F)F)c1 (stereo not drawn)
growth: 52.2%

O=C(CCNCc1ccccc1)c1ccccc1
growth: 104%

CCCCCCCCCCCCCCCCCCOc1cccc(CC(=O)OCC[N+](CC)(CC)CC)c1
growth: 9.38% (active)

COc1cccc2c1Cc1ccccc1-2
growth: 97.5%

O=C1Nc2ccccc2/C1=C/c1cn(CC(O)Cn2cc(/C=C3\C(=O)Nc4ccccc43)c3ccccc32)c2ccccc12 (stereo not drawn)
growth: -10.2% (active)

Clc1ccc(Cl)c(N=Cc2ccc3c(c2)OCO3)c1
growth: 102%

CC1(O)CCC(Nc2cc(-c3ccc(C(F)(F)F)cc3)c(C#N)c3nc4ccccc4n23)CC1 (stereo not drawn)
growth: 63%

CCN1C(=S)N(CC)C2C1NC(=S)N2/N=C/C=C/c1ccccc1 (stereo not drawn)
growth: -22.2% (active)

CCC1S/C(=N\N=C(/C)c2cc3ccccc3o2)N(c2ccccc2)C1=O (stereo not drawn)
growth: -93.7% (active)

CNc1ccc(Nc2ccc(S(=O)(=O)O)cc2)c2c1C(=O)c1ccccc1C2=O
growth: 120%

CC1CCN(CCCCCOc2ccc3oc4cc(Cl)ccc4c(=O)c3c2)CC1
growth: 43.4%

c1ccc(Cc2ccccc2)cc1
growth: 112%
